TDP-43 yeast inh: qHTS of TDP-43 Inhibitors. TDP-43 expressing yeast growth rescue, BacTiter-Glo, 24 h. Potency, µM (top dose mostly 46.1 µM), for the others: at the highest dose growth rescue (activation), usual class: activators. hit rate 1.8% among 410,000. AID 652104, 2013; further: % of control where 0% means no effect; nearly all actives have a fitted effect of over 50% in size
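In this qHTS, compounds that restore growth of yeast expressing TDP-43 appear as activators. Cells (OD600=0.02, galactose medium, raffinose-pregrown) are incubated with compound 24 hr at 30 deg C and growth is quantified by BacTiter-Glo.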
aSyn yeast inh: qHTS of alpha-syn Inhibitors; hit rate 0.14% among 370,000; Potency, µM (top dose mostly 46.1 µM), for inactives: at the highest dose growth rescue (activation), actives largely listed as activators; Yeast expressing alpha-synuclein, growth rescue, BacTiter-Glo, 24 h; AID 652106, 2013; further: % of control where 0% means no effect; nearly all actives have a fitted effect of over 65% in size
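Galactose-induced alpha-syn yeast (OD600=0.02, raffinose-pregrown) + pinned cpd, 24 hr, 30 deg C; growth by BacTiter-Glo luminescence. Growth restoration scores as activation.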
Abeta yeast res: qHTS for compounds that reverse cellular toxicity of Amyloid beta (A-beta) peptide in yeast: Primary Screen; AID 1347071, 2019; Potency, µM (highest dose often 46.1 µM), most hits filed as activators; hit rate 0.063% among 410,000; yeast expressing A-beta42, growth rescue, OD600, 48 h; response scale: 0% DMSO, 100% iron-clioquinol control; further: nearly all actives have a fitted effect of over 55% in size
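Yeast A-beta toxicity model in growth medium with pinned compounds, 48 h at 30 C; growth read as absorbance at 600 nm. Normalized to FeCl3/clioquinol equimolar mix (positive) and DMSO (negative).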
FUS yeast rescue: qHTS for Suppressors of FUS Proteinopathy: Primary screen using FUS-linked yeast assay; hit rate 0.24% among 390,000; Potency, µM (titrated, usually from 76.6 µM), hits mostly activators; S. cerevisiae FUS-expressing, growth rescue, OD600, 24 h;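 further: plate controls were DMSO vehicle for no effect and reference control for full effect; nearly all actives have a fitted effect of over 55% in size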
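Restored growth of FUS-toxic S. cerevisiae, read as 600 nm absorbance after 24 h at 30C in galactose medium (starting OD 0.005). Controls CP55940 and DMSO.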
The depositor's hits bear a star; i = inactive; ? = inconclusive; / = not tested or not shown; ! = a repeat was not active; [ ] = another dose, or the depositor's remark. An excerpt weighted towards active compounds, which were near 2.1% of everything screened. The call rests on the fitted dose curve; in most records, active means well fitted curve in the direction sought with a large enough effect; inconclusive means small, poorly fitted or top-dose-only effect, or another doubt; inactive means no such curve, though single readings can be large; an effect the other way counts as inactive or inconclusive. Potency means the concentration at half of the fitted maximal effect.

SMILES | TDP-43 yeast inh | aSyn yeast inh | Abeta yeast res | FUS yeast rescue
COc1ccc(-c2ccc(CCC(=O)O)n2CC(=O)Nc2cccc(C(F)(F)F)c2)cc1 | 1.8% | / | i | ?
Cc1nc(Nc2ccc(S(N)(=O)=O)cc2)sc1C(=O)Nc1ccccc1 | -9.3% | -1.8% | i | i
CC(C)(C)C(=O)Cn1c(=O)n(CCCCCC(=O)NCc2ccc3c(c2)OCO3)c(=O)c2sccc21 | 7.3% | / | i | i
COc1cccc(CNC(=O)COC(=O)C2CCN(c3ccc(C(F)(F)F)cn3)CC2)c1 | 12.6µM* | 2.0% | i | /
COc1ccc([C@H]2/C=C\CN(C(=O)CC(C)(C)C)[C@@H](C)C(=O)N2Cc2ccc(F)cc2)cc1 | 35.5µM* | 3.0% | i | i
O=C(CSc1ccc2c(c1)OCCO2)NCCc1ccc(Cl)cc1Cl | 11.2µM* | ? | i | /
CCCc1cc(=O)[nH]c(SCC)n1 | -15.0% | 0.9% | i | ?
CCOc1ccc(NC(=O)CN(c2ccc(Cl)cc2C)S(=O)(=O)c2ccccc2)cc1 | 7.1% | / | i | 22.4µM*
Cc1ccsc1/C=C/C1=Cc2c(sc(NC(=O)CSc3n[nH]c(N)n3)c2C#N)C(C)(C)C1 | -18.7% | -0.1% | i | 25.1µM*
OC1C(Br)=Cc2ccccc21 (stereo not drawn) | / | 0.0% | / | /
CC(C)(C)c1ccc(S(=O)(=O)N2CCCC(C(=O)NCc3ccco3)C2)cc1 (stereo not drawn) | / | / | / | i
COc1ccc(C=O)cc1C1=CC(=O)C[C@H](c2ccc(Cl)cc2)C1 | 20µM* | 2.8% | i | ?
CCC(C(=O)Nc1nc(C)cs1)c1ccccc1 (stereo not drawn) | ? | 5.2% | i | i
Cc1nc(NC(=O)/C=C/c2ccccc2)n[nH]1 | 22.4µM* | ? | i | i
Cc1ccc(CCNc2ncnc3onc(-c4ccc(Cl)cc4)c23)cc1 | 20.7% | / | i | i
O=C(NCCCc1ccccc1)[C@H](Cc1c[nH]c2ccccc12)NC1(C(=O)NCCc2c[nH]c3ccccc23)CCOCC1 | / | / | / | 22.4µM*
Cc1ccc(Cl)cc1N1CCN(C(=O)c2cnn(C)c2C2CCN(C(=O)OC(C)(C)C)CC2)CC1 | 22.4µM* | / | i | ?
CC(C)(C)OC(=O)NCCCCCc1nnc(SCc2ccccc2)o1 | 35.5µM* | -0.3% | i | i
CCCOc1ccc(C(=O)Nc2cc(-c3nc4ccccc4[nH]3)ccc2C)cc1 | 12.6µM* | / | i | i
COc1ccccc1N1CCN(C(=O)c2cc3c(=O)n4ccccc4nc3s2)CC1 | 20µM* | 8.0% | i | i
N/C(Cc1ccc([N+](=O)[O-])cc1)=N\OC(=O)c1cccc(Br)c1 | -93.3% | -72.6% | i | i
COCCNc1nc(Oc2cccc(NC(C)=O)c2)c2sc(-c3ccccc3)cc2n1 | 34.4% | 4.2% | i | i
CCNc1ccc(/C=C/c2ccnc3ccccc23)cc1 | / | 1.9% | / | /
CNC(=O)/C(C#N)=C/c1c(N2CCN(c3ccccc3)CC2)nc2c(C)cccn2c1=O | -2.1% | 3.1% | i | i
CC(=O)Nc1ccc(-c2csc(NC(=O)c3ccc(C)o3)n2)cc1 | 24.3% | -10.9% | i | 28.2µM*
SMILES | TDP-43 yeast inh | aSyn yeast inh | Abeta yeast res | FUS yeast rescue
COc1ccc(C2=CC(=O)C[C@H](c3ccc(OC)c(OC)c3)C2)cn1 | ? | 6.0% | i | i
CCc1ccc(Nc2cc(C)nc3ncnn23)cc1 | ? | 0.1% | ? | i
CCN(CC)c1cc(C)c(/C=C/c2ccnc3ccccc23)cc1C | / | 2.7% | / | /
Cc1cc(C)nc(N(C#N)Cc2ccc(Br)cc2)n1 | 14.1µM* | 0.0% | i | i
COc1ccc(C(O)c2nc(-c3ccc(Cl)cc3)cs2)cc1 (stereo not drawn) | ? | 11.2µM* | ? | i
COc1ccccc1Nc1nc(-c2cccs2)cs1 | ? | -16.6% | i | i
Cc1cnc(CNc2nc3cc(-c4ccccc4C)sc3c(=O)n2C)cn1 | 35.5µM* | 9.2% | i | i
NC(=NCCCCCCN=C(N)/N=C(\N)Nc1ccc(Cl)cc1)/N=C(\N)Nc1ccc(Cl)cc1 | 25.1µM*! | -58.9% | i | i
N/C(=N\OC(=O)c1ccc2ccccc2c1)c1cccc([N+](=O)[O-])c1 | 22.4µM* | -34.3% | i | i
Oc1ccccc1C1C=C(c2ccc3c(c2)OCO3)NC(c2cccc(Cl)c2)N1 (stereo not drawn) | / | 4.47µM* | / | /
Cc1ccc(S(=O)(=O)N2CCOC23CCN(C(=O)c2ccccc2Br)CC3)cc1 | 15.8µM* | 4.5% | / | i
CC(=O)c1cccc(NC(=O)COc2ccccc2C(=O)Nc2ccccc2)c1 | / | 6.9% | / | /
C=CCN1[C@H](C)COc2cccc(F)c2S1(=O)=O | / | / | / | i
Oc1ccccc1/C=N/NC(=S)NC1CC2C=CC1C2 (stereo not drawn) | 15.9% | 24.0% | 11.2µM* | i
COc1ccc([C@H]2CC(=O)C=C(c3ccccc3)C2)cc1OC | ? | 0.6% | i | i
Cc1nc2cc(Cl)ccc2n1-c1ccccc1 | 12.6µM* | -1.7% | i | i
CC1=C(C(=O)Nc2ccc(C)cc2Cl)C2(CCCCCC2)OC1=O | 28.9% | / | i | i
COc1cc(-c2nc(C)c(C(C)=O)n2O)ccc1OCC(=O)Nc1ccc(F)cc1 | 19.3% | -5.6% | i | i
Fc1ccc(-c2nc(Nc3cccc(C(F)(F)F)c3)nc3c2COc2ccccc2-3)cc1 | 0.0%[9.22 µM] | / | i | i
Cc1cnc(NC(=O)CSc2nc3ccccc3s2)s1 | 14.1µM* | 4.1% | i | i
CC(=O)C1(C(=O)NC2CCCC2)CC(c2ccccn2)=NO1 (stereo not drawn) | / | / | / | i
CCc1ccccc1NC(=O)CSc1nnc2ccc3ccccc3n12 | ? | / | i | i
Nc1ccc(-c2nc3ncccc3o2)c(Cl)c1 | -3.4% | 14.1µM* | i | i
Cc1nn(-c2ccccc2)c2c1N(CCCC(=O)NCc1ccc(Cl)cc1)C(=O)CS2 | 20µM* | / | i | ?
C=CCOC(=O)C(CO)NC(=O)CCCC(=O)O (stereo not drawn) | / | / | / | i
CCCCCCCCOC(=O)c1cc([N+](=O)[O-])c(Sc2ncnc3nc[nH]c23)c([N+](=O)[O-])c1 | 12.6µM* | -64.5% | i | /
CCOc1ccc(S(=O)(=O)Nc2nc3ccccc3nc2N2CCN(C)CC2)cc1 | 11.9% | 0.2% | i | i
NC(=O)NOCc1ccc(Cl)cc1Cl | 19.6% | 0.0% | i | i
